Inhibition data for five molecules are collected here from PubChem BioAssay AID1987 (The Scripps Research Institute Molecular Screening Center, 2009).

In all, about 320,000 compounds went through this assay and about 560 (0.17%) were called active.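 Rule for the calls: active = inhibition above the campaign's mean inhibition across all tested compounds plus 3 SD (cut at about 9.5% in these data); inactive = the rest.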 This excerpt belongs to a sample that is enriched for actives.

As usually defined, the inhibition is the change of the read-out against control, counted positive when it falls.

The target in the assay is Serine/threonine-protein phosphatase 5 (Homo sapiens) (UniProt P53041). Kind of assay: PP5 phosphatase inhibitors, primary screen, biochemical, fluorescence (AID 1987).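 Note: 0% = DMSO only and 100% = 100 µM cantharidin control.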 Particulars: purified PP5c, OMFP substrate fluorescence; at 6.7 µM; hits give high values.
Serine/threonine-protein phosphatase 5 (Homo sapiens), sequence (P53041 whole entry, looked up): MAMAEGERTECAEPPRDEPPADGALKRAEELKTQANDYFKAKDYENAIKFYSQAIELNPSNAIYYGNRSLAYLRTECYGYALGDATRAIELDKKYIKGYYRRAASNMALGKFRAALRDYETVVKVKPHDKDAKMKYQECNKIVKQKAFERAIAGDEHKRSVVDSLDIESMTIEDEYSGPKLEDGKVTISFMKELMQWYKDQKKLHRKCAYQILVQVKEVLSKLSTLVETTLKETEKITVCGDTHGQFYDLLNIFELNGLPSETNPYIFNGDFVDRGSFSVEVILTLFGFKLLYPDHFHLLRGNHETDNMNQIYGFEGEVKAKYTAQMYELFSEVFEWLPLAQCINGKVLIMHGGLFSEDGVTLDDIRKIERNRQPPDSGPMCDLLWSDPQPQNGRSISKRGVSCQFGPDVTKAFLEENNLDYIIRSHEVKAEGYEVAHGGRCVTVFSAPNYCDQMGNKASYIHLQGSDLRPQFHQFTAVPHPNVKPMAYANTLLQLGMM
Regarding `O=C(O)c1ccccc1NC(=O)C1C2CCC(O2)C1C(=O)O` (stereo not given), the inhibition is 41.3% (active). For `C[N+]12CN3CN(CN(C3)C1)C2`, the inhibition is -1.24% (inactive).

On to `CCOP(=O)(OCC)C(NC(=O)NC)C(N)=O` (stereo not given), for which the inhibition was -0.58% (inactive).

As to `CC(c1ccccc1)(c1ccccc1)c1ccncc1`, the inhibition was -0.19% (inactive). The value for `Cc1cc(C)cc(NC(=S)NC2CC3CCCC(C2)N3Cc2cccs2)c1` (stereo not given) was 4.69% (inactive).
